Data taken from the supplement of paper PMC7595190.

Test system: MV4-11
Assay: CellTox Green cytotoxicity fluorescence relative to DMSO vehicle (fold of vehicle RFU); higher = more cell death (loss of membrane integrity), active = 2 or more
Procedure: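 Paediatric AML cell lines (MV4-11, CMK, Kasumi-1; 4x10^4 cells/well, 96-well) treated with single compounds from the Selleckchem apoptosis library at 0.01, 0.1 and 1 µM. Cytotoxicity was read with CellTox Green (RFU, Ex 485/Em 520) at 24, 48 and 72 h and normalised to the 0.1% DMSO vehicle. Normalised RFU >= 2 was taken as a successful, cell-killing treatment.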

Measured: CellTox Green cytotoxicity fluorescence

CC[C@H](C)[C@@H]([C@@H](CC(=O)N1CCC[C@H]1[C@H](OC)[C@@H](C)C(=O)N[C@H](C)[C@@H](O)c1ccccc1)OC)N(C)C(=O)[C@@H](NC(=O)[C@@H](NC)C(C)C)C(C)C [Monomethyl auristatin E]
active: 0.01 µM, 48 h 2.42 | 0.01 µM, 72 h 2.81 | 0.1 µM, 48 h 2.48 | 0.1 µM, 72 h 2.73 | 1 µM, 48 h 2.5 | 1 µM, 72 h 2.74
inactive: 0.01 µM, 24 h 1.19 | 0.1 µM, 24 h 1.3 | 1 µM, 24 h 1.58
